Source: PubChem BioAssay
An excerpt weighted towards active compounds, which were near 15% of everything screened.
TDP1 cell CPT: DT40-hTDP1 cell growth loss with CPT | chicken DT40 Tdp1-/-;hTDP1 cells + 20 nM CPT, ATP luminescence, 48 h | Potency, µM (top dose mostly 46.2 µM), inactives show at the highest dose activity change, negative = growth inhibition, hits mostly inhibitors | 12% of 420,000 active; also: nearly all actives have a fitted effect of over 55% in size
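Chicken DT40 Tdp1-/- cells complemented with human TDP1, 400 cells/well, exposed to compounds plus 20 nM camptothecin for at least 48 h at 37 C; viability read as ATP content by CellTiter-Glo luminescence.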
ALOX12 inh: blocks human arachidonate 12S-lipoxygenase. P18054. purified 12hLO, xylenol orange hydroperoxide absorbance. Potency, µM (top dose mostly 108 µM), inactives show top-dose activity change, negative = inhibition, actives largely listed as inhibitors. 1.1% of 580,000 active. AID 1671190
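Purified human 12hLO at 150 nM in 25 mM Hepes, 0.01% Triton X-100, pH 7.0, preincubated 15 min at room temperature with compound. Reaction started with 40 uM arachidonic acid, 30 min at room temperature. Hydroperoxide measured by Fe-xylenol orange, 573/405 nm absorbance ratio.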
ELG1 DNA repair: inhibitors of ELG1-dependent DNA repair in HEK293T cells; HEK293T ELG1-luciferase reporter, luminescence, 16 h; DNA damage induced by 5-fluorouridine; Potency, µM (doses to about 46.1 µM), for the others: top-dose activity change, negative = inhibition, hits mostly inhibitors; AID 504467; 2.3% of 330,000 active; also: nearly all actives have a fitted effect of over 55% in size
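5-Fluorouridine DNA damage + compound/DMSO, 2,000 cells/well, 16 h, 37 °C/5% CO2. ONE-Glo, 30 min RT, luminescence. Readout = decrease in reporter signal.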
Gal4-VP16 FLuc: counter-screen for ROR gamma inhibitors: Gal4-VP16 reporter; Drosophila S2 Gal4-VP16 UAS-luciferase, luminescence, 20 h; Potency, µM (highest dose often 53.6 µM), without a hit: at the highest dose activity, negative = inhibition, usual class: inhibitors; 3.5% of 310,000 active;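 also: Gal4-VP16 expression switched on by copper sulfate through the metallothionein promoter; nearly all actives have a fitted effect of over 50% in size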
TDP1 cell noCPT: qHTS for Inhibitors of human tyrosyl-DNA phosphodiesterase 1 (TDP1): qHTS in cells in absence of CPT | 15% of 420,000 active | DT40 Tdp1-/- hTDP1 cells, no CPT, ATP luminescence, 48 h | Potency, µM (titrated, usually from 46.2 µM), inactives show at the highest dose activity change, negative = growth inhibition, hits mostly inhibitors; also: nearly all actives have a fitted effect of over 55% in size
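Cells were dispensed at 400 per well, compounds added by pin tool, plates incubated ≥48 hr at 37 °C, then CellTiter-Glo added for 30 min at room temperature before luminescence reading. Line: DT40 Tdp1-/- complemented with hTDP1; camptothecin omitted.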
RORgamma inh: ROR gamma (mouse) transcription inhibition | AID 2551 | Drosophila S2 Gal4-RORgamma UAS-luciferase reporter, 20 h | 5.4% of 310,000 active | Potency, µM (titrated, usually from 53.6 µM), for inactives: at the highest dose activity change, negative = inhibition, actives largely listed as inhibitors | P51450; also: nearly all actives have a fitted effect of over 60% in size
Target sequence (P51450 whole entry, looked up, the tested form may be a part): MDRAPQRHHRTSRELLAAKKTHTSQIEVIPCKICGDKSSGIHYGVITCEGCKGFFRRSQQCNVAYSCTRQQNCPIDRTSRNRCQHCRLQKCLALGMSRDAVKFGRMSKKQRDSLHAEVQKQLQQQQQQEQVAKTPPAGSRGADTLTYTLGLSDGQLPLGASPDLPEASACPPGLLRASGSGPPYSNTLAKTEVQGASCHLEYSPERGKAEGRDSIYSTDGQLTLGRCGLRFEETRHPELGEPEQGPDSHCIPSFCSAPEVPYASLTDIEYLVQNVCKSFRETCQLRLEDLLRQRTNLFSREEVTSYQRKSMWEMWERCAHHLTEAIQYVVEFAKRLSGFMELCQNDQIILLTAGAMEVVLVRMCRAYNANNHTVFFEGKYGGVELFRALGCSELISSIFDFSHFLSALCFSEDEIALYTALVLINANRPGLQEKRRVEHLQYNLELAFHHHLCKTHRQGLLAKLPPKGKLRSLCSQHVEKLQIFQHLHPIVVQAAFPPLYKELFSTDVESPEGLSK
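Drosophila Schneider cells stably carrying a metallothionein-driven Gal4 DBD–ROR gamma fusion and a UAS-Photinus luciferase reporter were exposed to compound for 1 hr, then induced with copper sulfate (700 uM final) for 20 hr at ambient temperature before luminescence reading.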
* = called active by the depositor; ? = inconclusive; nt = not tested or not shown; ! = not confirmed by another sample; [ ] = remark or other dose. Calls follow the shape of the dose curve; as a rule, active = well fitted curve in the direction sought with a large enough effect; inconclusive = small, poorly fitted or top-dose-only effect, or another doubt; inactive = no such curve, though single readings can be large; an effect the other way counts as inactive or inconclusive. % is scaled to controls: 0 for no effect and ±100 for the full control effect; potency is read from the fitted curve at half-maximal effect.

SMILES	TDP1 cell CPT	ALOX12 inh	ELG1 DNA repair	Gal4-VP16 FLuc	TDP1 cell noCPT	RORgamma inh
COCCOc1ccc2c(n1)CCN(C(=O)Cc1ccc(F)cc1)C2	nt	12.8%	nt	nt	nt	nt
COc1ccc(C(C)=O)cc1COc1ccccc1[N+](=O)[O-]	-11.8%	0.6%	6.8%	-1.5%	-1.3%	-35.2%
O=C(Cc1ccc(Cl)cc1)Nc1ccc2oc(=O)ccc2c1	-22.7%	-27.1%	-15.2%	3.2%	-26.5%	20.6%
CCOCCn1c(SCc2ccc(C)cc2)nc2c1c(=O)[nH]c(=O)n2C	13µM*	-4.5%[57.4 µM]	?	6.0%	?	-8.8%
Cc1nc(CN2CCCC(CCc3ccccc3C(F)(F)F)C2)no1 (configuration not stated)	nt	31.1%	nt	nt	nt	nt
Cc1ccc(C(=O)N/N=C/c2ccc(-c3cccc(Cl)c3)o2)cn1	14.6µM*	194.8%	?	7.08µM*	14.6µM*	5.01µM*
Cc1ccc(NC(=O)c2ncn(CCCNCCCc3ccccc3)n2)cc1C	?	-13.7%	nt	nt	20.6µM*	nt
N#Cc1c(-c2ccccc2)cc(-c2ccccc2)nc1SCC(O)CS(=O)(=O)Cc1ccccc1 (configuration not stated)	10.3µM*	-19.1%	nt	nt	5.8µM*	nt
CCCCCCCC(=O)Oc1ccc(C(=O)O)cc1	nt	-3.4%	nt	nt	nt	nt
CC(=O)/C(=N\Nc1ccccc1)Sc1nnc(-c2ccccc2)n1-c1ccccc1	-22.9%	-22.5%	?	?	-21.5%	10µM*
CCCn1c(NC(=O)c2ccc(F)cc2)nc2ccccc21	-18.2%	8.1%	2.2%	2.51µM*	?	0.316µM*
COc1ccc(-c2nc(CN3CCN(C(=O)NCCc4ccccc4)CC3)c(C)o2)cc1	nt	2.5%	nt	nt	nt	nt
c1ccc(O[C@H]2COCCN(Cc3cccc4c3OCO4)C2)cc1	nt	14.2%[176 µM]	nt	nt	nt	nt
CCc1ccccc1NC(=O)C1COc2ccccc2O1 (configuration not stated)	1.8%	0.0%	?	-1.4%	-2.0%	-3.9%
CCCCOC(=O)c1cc2c(cn1)[nH]c1ccccc12	21.1µM*!	-18.1%	nt	31.6µM*	18.4µM*	15.8µM*
CS(=O)(=O)N1CCC(Oc2ccccc2-c2nc(C3CC3)no2)C1 (configuration not stated)	nt	41.6%	nt	nt	nt	nt
COc1ccc(-c2c(-c3ccsc3)oc3ccc(N4CCOCC4)cc23)cn1	?	-9.7%	nt	nt	16.4µM*	nt
COc1cccc(-c2c(C(=O)N/N=C/c3ccco3)nnn2-c2nonc2N)c1	-4.0%	-0.9%	13.8%	-18.4%	1.5%	11.2µM*
CCSc1nc(-c2ccc(OC)cc2)cc(-c2ccccc2)c1C#N	?	-4.0%	-15.6%	-6.1%	23.1µM*	2.4%
Cc1occc1C(=O)N/N=C/c1ccc2c(c1)OCO2	?	-0.6%	?	?	?	7.94µM*
O=C1COc2ccc(C(=O)/C=C/c3ccccc3)cc2N1	5.17µM*	0.6%	9.3%	2.6%	5.17µM*	-38.4%
Cc1ccc(-c2c(C(=O)N3CCN(c4cccc(C)c4C)CC3)oc(=O)c3ccccc23)cc1	?	-31.9%	nt	nt	20.6µM*	nt
CSc1ccc(NC(=O)C2(C)CCN2C(=O)c2ccccc2CCc2ccccc2)cc1 (configuration not stated)	?	-6.1%	nt	nt	?	nt
Cn1cccc1C1CCCN1Cc1nnc(-c2ccccc2)o1 (configuration not stated)	nt	-29.5%	nt	nt	nt	nt
